Results reported in PubChem BioAssay (NCI).
Compounds without any hit were thinned out: in the full panel of roughly 79,000, 15% have a hit. Calls of active or inactive are those of the source. No stated cut-off is given here; in the data, active means growth inhibition above about 70%; inactive means the rest.

Key:
[1] = NCI Yeast Anticancer Drug Screen. Data for the rad52 strain (AID 147);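 further: 0% = growth of vehicle-treated control cultures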; conditions: S. cerevisiae rad52 mutant growth inhibition, hits give high values
In short: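 Read-out: growth inhibition versus vehicle-treated controls. Cells were a DNA repair-deficient yeast strain treated with compounds.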

[2] = NCI Yeast Anticancer Drug Screen. Data for the wt1 strain (AID 149);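 further: 0% = growth of vehicle-treated wt1 cultures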; conditions: S. cerevisiae wt1 strain (SPY 50644) growth inhibition, hits give high values
In short: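 Each compound is tested on wt1 yeast and the loss of growth versus vehicle gives the inhibition value.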

[3] = NCI Yeast Anticancer Drug Screen. Data for the rad50EPP+ strain (AID 151);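 further: 0% = growth of vehicle-treated control cultures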; conditions: S. cerevisiae rad50 mutant strain, hits give high values
In short: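 Growth inhibition read against vehicle controls in rad50EPP+ yeast, a strain altered in DNA damage repair, after compound exposure.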

[4] = NCI Yeast Anticancer Drug Screen. Data for the mgt1 strain (AID 153); conditions: S. cerevisiae mgt1 mutant growth inhibition, hits give high values
In short: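 mgt1 yeast grown with test compound; read-out is growth inhibition versus vehicle-treated cultures.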

[5] = NCI Yeast Anticancer Drug Screen. Data for the rad50 strain (AID 155);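 further: 0% = growth of vehicle-only cultures of the same strain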; conditions: S. cerevisiae rad50 strain growth inhibition, hits give high values
In short: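 Vehicle-treated cultures provide the reference for the growth inhibition reported for compound-exposed, repair-deficient yeast.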

[6] = NCI Yeast Anticancer Drug Screen. Data for the mec2-1 strain (AID 157); conditions: S. cerevisiae mec2-1 strain, hits give high values
In short: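 Yeast mec2-1 mutant treated with compound. Readout: growth inhibition vs vehicle controls.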

[7] = NCI Yeast Anticancer Drug Screen. Data for the rad14 strain (AID 159);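 further: 0% = growth of vehicle-treated control cultures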; conditions: S. cerevisiae rad14 strain growth inhibition, hits give high values
In short: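 Inhibition of growth is reported for a repair-deficient yeast mutant following compound treatment, calculated relative to cultures that received vehicle.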

[8] = NCI Yeast Anticancer Drug Screen. Data for the sgs1 mgt1 strain (AID 161);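 further: 0% = growth of cultures given vehicle only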; conditions: S. cerevisiae sgs1 mgt1 strain, hits give high values
In short: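 Genetically altered yeast, compound exposure, growth inhibition relative to vehicle.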

[9] = NCI Yeast Anticancer Drug Screen. Data for the cln2 rad14 strain (AID 165);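 further: 0% = growth equal to vehicle treated cultures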; conditions: S. cerevisiae cln2 rad14 strain, hits give high values
In short: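 cln2 rad14 yeast strain; compound exposure; growth inhibition read vs vehicle controls.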

[10] = NCI Yeast Anticancer Drug Screen. Data for the bub3 strain (AID 167); conditions: S. cerevisiae bub3 mutant strain, hits give high values
In short: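 Mutant yeast screening strain plus compound; vehicle-treated cultures serve as the 0% inhibition reference.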

[11] = NCI Yeast Anticancer Drug Screen. Data for the wt2 strain (AID 169); conditions: S. cerevisiae wt2 strain growth inhibition, hits give high values
In short: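 Read-out: growth inhibition versus vehicle-treated control cultures after compound exposure of the yeast strain.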

[12] = NCI Yeast Anticancer Drug Screen. Data for the mlh1 strain (AID 171);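 further: 0% = growth of vehicle-treated control cultures of the same strain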; conditions: S. cerevisiae mlh1 strain growth inhibition, hits give high values
In short: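 Read-out: growth inhibition versus vehicle controls. Strain: engineered yeast with a defined DNA repair or cell cycle defect, compound-treated.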

[13] = NCI Yeast Anticancer Drug Screen. Data for the sgs1 strain (AID 173);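 further: 0% = growth of vehicle-only control cultures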; conditions: S. cerevisiae sgs1 mutant, hits give high values
In short: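 Read-out: yeast growth inhibition relative to vehicle controls, following compound exposure of a strain with a defined DNA repair/cell cycle alteration.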

[14] = NCI Yeast Anticancer Drug Screen. Data for the mlh1 rad18 strain (AID 175); conditions: S. cerevisiae mlh1 rad18 strain growth inhibition, hits give high values
In short: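 Yeast w/ defined DNA-repair lesions; compound exposure; growth vs vehicle controls → % inhibition.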

[15] = NCI Yeast Anticancer Drug Screen. Data for the rad18 strain (AID 177); conditions: S. cerevisiae rad18 mutant growth inhibition, hits give high values
In short: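 Readout: growth inhibition vs vehicle controls. Cells: genetically altered yeast strain, DNA repair defect.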

[16] = at 5.0 µM (retest, dose inferred, filed as 0.5)
[17] = at 50.0 µM (retest, dose inferred, filed as 5.0)

Measured: growth inhibition

CCc1nc2ccc(NCCN(C)C)c3c(=O)c4ccccc4n1c23
active: [1]; at 33.0 µM 81% | [1]; at 100.0 µM 85% | [3]; at 100.0 µM 71% | [5]; at 11.0 µM 74% | [5]; at 33.0 µM 89% | [5]; [17] 86% | [5]; at 100.0 µM 91% | [14]; at 50.0 µM 83.8% | [15]; at 100.0 µM 80%
inactive: [1]; at 1.2 µM 12% | [1]; at 3.7 µM 39% | [1]; at 11.0 µM 60% | [2]; at 1.2 µM 25% | [2]; at 3.7 µM 29% | [2]; at 11.0 µM 31% | [2]; at 33.0 µM 22% | [2]; at 100.0 µM 22% | [3]; at 1.2 µM 14% | [3]; at 3.7 µM 26% | [3]; at 11.0 µM 39% | [3]; at 33.0 µM 57% | [4]; at 1.2 µM 37% | [4]; at 3.7 µM 38% | [4]; at 11.0 µM 29% | [4]; at 33.0 µM 23% | [4]; at 100.0 µM 40% | [5]; at 1.2 µM 46% | [5]; at 3.7 µM 49% | [5]; [16] 38% | [5]; at 50.0 µM 29.1% | [6]; at 1.2 µM 25% | [6]; at 3.7 µM 26% | [6]; [16] 4% | [6]; at 11.0 µM 11% | [6]; at 33.0 µM 24% | [6]; [17] 40% | [6]; at 50.0 µM 20.1% | [6]; at 100.0 µM 16% | [7]; at 1.2 µM 31% | [7]; at 3.7 µM 33% | [7]; at 11.0 µM 35% | [7]; at 33.0 µM 37% | [7]; at 100.0 µM 58% | [8]; [16] 3% | [8]; [17] 28% | [8]; at 50.0 µM 19.6% | [9]; [16] 14% | [9]; [17] 26% | [9]; at 50.0 µM 21.8% | [10]; at 1.2 µM 9% | [10]; at 3.7 µM 11% | [10]; [16] 4% | [10]; at 11.0 µM 5% | [10]; at 33.0 µM 3% | [10]; [17] 32% | [10]; at 50.0 µM -4.2% | [10]; at 100.0 µM 26% | [11]; at 1.2 µM -39% | [11]; at 3.7 µM -34% | [11]; at 11.0 µM -29% | [11]; at 33.0 µM -31% | [11]; at 100.0 µM 5% | [12]; at 1.2 µM 37% | [12]; at 3.7 µM 38% | [12]; at 11.0 µM 29% | [12]; at 33.0 µM 23% | [12]; at 100.0 µM 40% | [13]; at 1.2 µM 18% | [13]; at 3.7 µM 15% | [13]; at 11.0 µM 28% | [13]; at 33.0 µM 22% | [13]; at 100.0 µM 54% | [14]; [16] 14% | [14]; [17] 53% | [15]; at 1.2 µM 30% | [15]; at 3.7 µM 42% | [15]; at 11.0 µM 44% | [15]; at 33.0 µM 63%
